Measured values taken from ChEMBL document CHEMBL1157539, “Thousands of chemical starting points for antimalarial lead identification” (Nature, 2010).

Columns and labels:
Format in all cases: functional
Plasmodium falciparum [1] = assay: GSK_TCMDC: Inhibition of Plasmodium falciparum 3D7 in whole red blood cells, using parasite LDH activity as an index of growth. Test compounds present at 2uM
Plasmodium falciparum [2] = assay: GSK_TCMDC: Inhibition of Plasmodium falciparum Dd2 in whole red blood cells, using parasite LDH activity as an index of growth. Test compounds present at 2uM
HepG2 = assay: GSK_TCMDC: Percent inhibition of human HepG2 cell line. Test compounds present at 10uM.

Compound: CC[C@H](C)CNC(=O)c1ccc(-c2cccc(CN3CCC(N4CCCC4)CC3)c2)nc1.O=C(O)C(F)(F)F
- Inhibition (Plasmodium falciparum [1]): 91%
- Inhibition (Plasmodium falciparum [2]): 7%
- Inhibition (HepG2): 0%

Compound: CC(C)NCc1ccc(-c2ccc(CN3CCCC(c4ccccc4)C3)cc2)c(C(=O)NCC2CCCCC2)c1.O=C(O)C(F)(F)F (configuration not stated)
- Inhibition (Plasmodium falciparum [1]): 97%
- Inhibition (Plasmodium falciparum [2]): 53%
- Inhibition (HepG2): 79%

Compound: C[C@H](Nc1nc(C(Oc2ccccc2)c2ccccc2)nc2[nH]ncc12)c1ccccc1 (some centres not stated)
- Inhibition (Plasmodium falciparum [1]): 100%
- Inhibition (Plasmodium falciparum [2]): 56%
- Inhibition (HepG2): 15%

Compound: O=C(/C=C/c1ccc(Cl)c(Cl)c1)N1CCCC(CCCN2CCC(c3c[nH]c4ccccc34)CC2)C1 (configuration not stated)
- Inhibition (Plasmodium falciparum [1]): 89%
- Inhibition (Plasmodium falciparum [2]): 15%
- Inhibition (HepG2): 30%

Compound: NC1CCN(Cc2ccc(-c3ccc(-c4nc5cc(F)ccc5[nH]4)s3)cc2)C1.O=C(O)C(F)(F)F (configuration not stated)
- Inhibition (Plasmodium falciparum [1]): 100%
- Inhibition (Plasmodium falciparum [2]): 98%
- Inhibition (HepG2): 32%

Compound: CC(C)(C)CCN1CCC(CNC(=O)c2cc(-c3cccc(C(F)(F)F)c3)cs2)C1.O=C(O)C(F)(F)F (configuration not stated)
- Inhibition (Plasmodium falciparum [1]): 93%
- Inhibition (Plasmodium falciparum [2]): 13%
- Inhibition (HepG2): 47%

Compound: CCN(CC)CCOc1ccc(C(O)(C#CC(O)(c2ccc(Br)cc2)c2ccc(OCCN(CC)CC)cc2)c2ccc(Br)cc2)cc1 (configuration not stated)
- Inhibition (Plasmodium falciparum [1]): 99%
- Inhibition (Plasmodium falciparum [2]): 99%
- Inhibition (HepG2): 99%

Compound: CCCc1cc(N2CCC(N(CC)CC)C2)nc(Nc2ccc(OC)cc2)n1 (configuration not stated)
- Inhibition (Plasmodium falciparum [1]): 90%
- Inhibition (Plasmodium falciparum [2]): 4%
- Inhibition (HepG2): 9%

Compound: Nc1nc(O)c2cc(CN(C=O)c3ccc(C(=O)N[C@@H](CCC(=O)O)C(=O)O)cc3)ccc2n1
- Inhibition (Plasmodium falciparum [1]): 93%
- Inhibition (Plasmodium falciparum [2]): 94%
- Inhibition (HepG2): 0%

Compound: COc1ccc2nccc([C@@H](O)CN3CCC(NC(=O)c4cc5c(F)cc(F)cc5[nH]4)CC3)c2n1
- Inhibition (Plasmodium falciparum [1]): 100%
- Inhibition (Plasmodium falciparum [2]): 74%
- Inhibition (HepG2): 32%

Compound: CC(C)N(Cc1cnc(N)c(C#N)n1)c1ccc(Cl)c(Cl)c1
- Inhibition (Plasmodium falciparum [1]): 97%
- Inhibition (Plasmodium falciparum [2]): 63%
- Inhibition (HepG2): 0%

Compound: O[C@H]1[C@H](OCc2ccc(-c3ccccc3)cc2)CC[C@@H]1N1CCCCC1
- Inhibition (Plasmodium falciparum [1]): 96%
- Inhibition (Plasmodium falciparum [2]): 100%
- Inhibition (HepG2): 9%

Compound: CN(C)CCN(C)C(=O)c1cc(-c2ccncc2)c(-c2ccc(Cl)c(O)c2)o1.Cl
- Inhibition (Plasmodium falciparum [1]): 97%
- Inhibition (Plasmodium falciparum [2]): 34%
- Inhibition (HepG2): 0%

Compound: O=C(O)C(F)(F)F.c1ccc(CCNCc2ccc(-c3ccc(CNC4CCN(Cc5ccccc5)CC4)cc3)nc2)cc1
- Inhibition (Plasmodium falciparum [1]): 100%
- Inhibition (Plasmodium falciparum [2]): 99%
- Inhibition (HepG2): 34%

Compound: CCN(CC)CCN(Cc1ccc(-c2ccc(C(F)(F)F)cc2)cc1)C(=O)Cn1c(CCc2cc(F)c(F)c(F)c2)nc(=O)c2ccccc21.O=C(O)C(O)C(O)C(=O)O
- Inhibition (Plasmodium falciparum [1]): 100%
- Inhibition (Plasmodium falciparum [2]): 70%
- Inhibition (HepG2): 31%

Compound: O=C(/C=C/c1ccc(Cl)c(Cl)c1)NCCCCCCN1CCCN(C(=O)Nc2cc(Cl)cc(Cl)c2)CC1
- Inhibition (Plasmodium falciparum [1]): 98%
- Inhibition (Plasmodium falciparum [2]): 2%
- Inhibition (HepG2): 26%

Compound: O=C1c2ccccc2C(=O)N1c1ccc(S(=O)(=O)N2CCOCC2)cc1
- Inhibition (Plasmodium falciparum [1]): 94%
- Inhibition (Plasmodium falciparum [2]): 0%
- Inhibition (HepG2): 0%

Compound: COc1ccc2nccc(N3CCCN(CCNCc4ccc5c(n4)NC(=O)CS5)CC3)c2n1.Cl
- Inhibition (Plasmodium falciparum [1]): 100%
- Inhibition (Plasmodium falciparum [2]): 10%
- Inhibition (HepG2): 8%

Compound: CN1CCCC(CN2CCN(Cc3ccc(-c4ccc(-c5nc6cc(F)ccc6[nH]5)s4)cc3)CC2)C1.O=C(O)C(F)(F)F (configuration not stated)
- Inhibition (Plasmodium falciparum [1]): 100%
- Inhibition (Plasmodium falciparum [2]): 100%
- Inhibition (HepG2): 73%

Compound: O=C(O)C(F)(F)F.O=[N+]([O-])c1cccc(CNCC2CCN(Cc3ccc(-c4ccccc4)cc3)CC2)c1
- Inhibition (Plasmodium falciparum [1]): 100%
- Inhibition (Plasmodium falciparum [2]): 91%
- Inhibition (HepG2): 28%

Compound: COc1ccc2[nH]c(C(=O)Nc3cccc(-c4ccc(CN(C)C)cc4)c3)cc2c1
- Inhibition (Plasmodium falciparum [1]): 100%
- Inhibition (Plasmodium falciparum [2]): 34%
- Inhibition (HepG2): 23%

Compound: CN(C)c1cccc2c1nc(-c1ccc3c(c1)CCO3)n2CCNCc1ccccc1.O=C(O)C(F)(F)F
- Inhibition (Plasmodium falciparum [1]): 99%
- Inhibition (Plasmodium falciparum [2]): 85%
- Inhibition (HepG2): 6%

Compound: CCN(CC)c1ccc(NC(=S)NC2CCN(CCCCCNC(=O)/C=C/c3ccc(Cl)c(Cl)c3)CC2)cc1
- Inhibition (Plasmodium falciparum [1]): 100%
- Inhibition (Plasmodium falciparum [2]): 58%
- Inhibition (HepG2): 16%

Compound: O=C(NCc1ccc(F)cc1)c1cc(Br)cc(N2CCN(c3ccncc3)CC2)c1.O=C(O)C(F)(F)F
- Inhibition (Plasmodium falciparum [1]): 80%
- Inhibition (Plasmodium falciparum [2]): 59%
- Inhibition (HepG2): 36%

Compound: CC(Cl)=CCc1c(C)nc2c(ccc3ccccc32)c1O
- Inhibition (Plasmodium falciparum [1]): 96%
- Inhibition (Plasmodium falciparum [2]): 96%
- Inhibition (HepG2): 24%

Compound: COc1ccc(C(O)CNC(C)CCc2ccccc2)cc1C(F)(F)F.Cl (configuration not stated)
- Inhibition (Plasmodium falciparum [1]): 99%
- Inhibition (Plasmodium falciparum [2]): 100%
- Inhibition (HepG2): 3%

Compound: COC(=O)c1cc2cccc(NC[C@@H](C)NC[C@H](O)c3cccc(Cl)c3)c2[nH]1
- Inhibition (Plasmodium falciparum [1]): 98%
- Inhibition (Plasmodium falciparum [2]): 99%
- Inhibition (HepG2): 0%

Compound: O=C(Nc1cccc(F)c1)NC1CCN(c2ccnc3cc(Cl)ccc23)CC1.O=C(O)C(F)(F)F
- Inhibition (Plasmodium falciparum [1]): 96%
- Inhibition (Plasmodium falciparum [2]): 37%
- Inhibition (HepG2): 11%

Compound: CC(C)(CNC(=O)[C@H]1CCCN1)c1nc(-c2ccc(Cl)c(O)c2)c(-c2ccncc2)[nH]1.Cl
- Inhibition (Plasmodium falciparum [1]): 86%
- Inhibition (Plasmodium falciparum [2]): 95%
- Inhibition (HepG2): 0%
